Screening data from PubChem.
The list is not random: actives were taken first. Their share in the collection is about 1.9%.
PP1 inh – PP1-alpha phosphatase inhibitors, primary screen, counter-screen for PP5 inhibitor project, biochemical, fluorescence, OMFP substrate, single point; Serine/threonine-protein phosphatase PP1-alpha catalytic subunit (Homo sapiens), P62136; purified PP1alpha; inhibition, % at 6.7 µM; actives 0.9% (n = 320,000); AID 2235, 2010;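 active = inhibition above the mean inhibition of all tested compounds plus 3 SD, computed separately for each screening campaign, cut at about 15% in these data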
PP5 inh – PP5 phosphatase inhibitors, primary screen, biochemical, fluorescence | Serine/threonine-protein phosphatase 5 (Homo sapiens), P53041 | purified PP5c, OMFP substrate fluorescence | inhibition, % at 6.7 µM | actives 0.18% (n = 320,000);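 active = inhibition above the campaign's mean inhibition across all tested compounds plus 3 SD, cut at about 9.5% in these data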
ATG4B inh – ATG4B protease inhibitors, primary screen, biochemical, fluorescence, uHTS. inhibition, % at 8.33 µM. actives 0.51% (n = 340,000). ATG4B cleavage of LC3-PLA2, NBD-HPC fluorescence, 1 h. Cysteine protease ATG4B (Homo sapiens), Q9Y4P1; in the data active = inhibition above about 40%
Target sequence (Q9Y4P1 whole entry, looked up): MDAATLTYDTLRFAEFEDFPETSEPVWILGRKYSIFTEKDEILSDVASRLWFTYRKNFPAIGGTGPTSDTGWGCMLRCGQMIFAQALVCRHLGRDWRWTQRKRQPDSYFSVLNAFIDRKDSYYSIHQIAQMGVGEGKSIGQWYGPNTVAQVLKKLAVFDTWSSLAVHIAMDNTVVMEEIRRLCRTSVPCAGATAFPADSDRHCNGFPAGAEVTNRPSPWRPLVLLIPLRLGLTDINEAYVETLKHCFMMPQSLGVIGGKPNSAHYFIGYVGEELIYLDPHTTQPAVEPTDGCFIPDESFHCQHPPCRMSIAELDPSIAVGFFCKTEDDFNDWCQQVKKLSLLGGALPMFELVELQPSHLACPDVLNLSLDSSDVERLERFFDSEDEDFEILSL
H9c2 protect – cardioprotection against H2O2-induced cell death, primary screen, uHTS, H9c2 cells, ATPLite luminescence. H9c2 cardiomyocytes, H2O2 injury protection, 2 h. protection from H2O2 cell death, % at 20 µM. actives 0.63% (n = 360,000). AID 588492, 2011;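 active = compounds giving at least 50% protection of heart cells from peroxide-induced death in the single-dose screen, raw or plate-pattern-corrected value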
Numbers stand for hits; 0 = inactive; - = no result shown.

SMILES	PP1 inh	PP5 inh	ATG4B inh	H9c2 protect
CC12CCC(=O)N1C(C(=O)Oc1cccc(F)c1)CS2 (centres undefined)	-	-	-	0
CC(OC(=O)Cc1c[nH]c2ccccc12)C(=O)c1ccccc1 (centres undefined)	0	0	0	0
Cc1ccc(CN2CCC(Oc3cccc(C(=O)NCc4cccnc4)c3)CC2)o1	0	0	0	0
Cc1sc2nc(CSCC(=O)N(CCC#N)c3ccccc3)[nH]c(=O)c2c1C	0	0	0	64
Cc1cccc(-c2nc3c(c(SCC(=O)N4CCOCC4)n2)Cc2c(CO)cnc(C)c2O3)c1	0	0	0	51.0
COc1cc2c(cc1OC)CN(C1CCCN(Cc3cc(Cl)ccc3O)C1)CC2 (centres undefined)	0	0	0	0
Cc1nc2ccccc2c(=O)n1/N=C/c1ccc2ccccc2c1O	0	0	0	57
CCn1c(CSc2ncccn2)nnc1SCC(=O)N1CCCCC1	0	0	0	0
c1coc(-c2nnc3n2C2(CCCC2)Cc2ccccc2-3)c1	0	0	0	0
COc1ccc(-c2cc(C(=O)NNC3=NCCC3)c3c(C)nn(-c4ccccc4)c3n2)cc1	0	0	0	84
Cc1cc(C(=O)N/N=C/c2cc(Br)ccc2OC(=O)c2ccccc2)n[nH]1	0	0	0	56
CCOC(=O)C1=C(C)Nc2ccccc2N=C1NC(=O)c1oc2ccccc2c1COC	0	0	0	86
O=c1c2ccccc2nc(-c2ccc(Cl)cc2Cl)n1O	0	0	0	0
CCOc1ccc(/C=N/Nc2cc(N3CCOCC3)nc(C)n2)c(O)c1	0	0	0	78.1
COc1cc2c(cc1OC)CN(c1nc(-c3cccnc3)nc3ccccc13)CC2	0	0	0	57.8
Cc1c(C(=O)Nc2cccnc2Cl)oc2ccccc12	0	0	0	0
N#Cc1ccccc1S(=O)(=O)N1CCN(c2nc(-c3cccnc3)nc3ccccc23)CC1	-	-	0	83.1
Cc1nn(-c2ccccc2)c(N)c1-c1ccccc1	0	0	0	0
CC(OC(=O)CNC(=O)C1CCCCC1)C(=O)NCc1ccccc1 (centres undefined)	-	-	0	0
O=C(c1n[nH]c2ccccc12)N1CCN(S(=O)(=O)c2ccccc2)CC1	0	0	0	0
COc1ccc(-c2nnc3ccc(SCC(=O)Nc4nc5ccccc5s4)nn23)cc1OC	0	0	0	50.5
Nc1ccc(N(c2ccccc2)c2ccc(N)cc2)cc1	17	0	0	0
COC(=O)c1cc2c(C)c(C)c3ccccn3c-2c1C(=O)OC	0	0	0	62.4
O=C(NN=Cc1ccc(N2CCOCC2)s1)c1ccc([N+](=O)[O-])cc1	-	-	0	62.7
O=C1C2C3C=CC(CC3)C2C(=O)N1c1cccc(Br)c1 (centres undefined)	0	0	0	76
SMILES	PP1 inh	PP5 inh	ATG4B inh	H9c2 protect
CNCCNC[C@H](Cc1cccc2ccccc12)NCCc1ccccc1	-	-	0	0
CCCCNC(=O)[C@H]1N2C(=O)c3c(ccc(OC)c3OC)C2SC1(C)C (some centres undefined)	0	0	0	0
Cc1ccc(NC(=O)COC(=O)c2c(-c3ccccc3)noc2C)cc1	0	0	0	0
CC(=O)c1cccc(Nc2nc(-c3sc(N)nc3C)cs2)c1	0	0	0	70.4
COc1ccc(OC)c(Nc2nc(N)nc(-c3cc4ccccc4o3)n2)c1	16	0	0	56
CCCc1cc(=O)[nH]c2nnc(SCC(=O)Nc3cccc(NC(C)=O)c3)n12	0	0	0	0
O=Cc1ccccc1OCCOc1ccccc1C=O	0	0	71.0	0
O=C(c1ccccn1)N1CCN(S(=O)(=O)c2ccc3ccccc3c2)CC1	0	0	0	0
O=C(NCc1cccc(C(F)(F)F)c1)c1csc([C@@H]2C[C@H](O)[C@@H](CO)O2)n1	-	-	-	0
